In all, about 370,000 compounds went through this assay and about 2,100 (0.57%) were called active.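 Rule for the calls: active = inhibition above mean plus 3 SD of compounds lying within the high and low control bounds (cut at about 19% in these data); inactive = the rest.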 The list comes from a sample in which actives are over-represented; it also holds similar structures and randomly drawn compounds.
biological target: Group 3 secretory phospholipase A2 (Homo sapiens) (UniProt Q9NZ20); test: human group III sPLA2 inhibitors, primary screen, biochemical, QFRET, BODIPY PC-A2 liposome substrate (AID 743126); conditions: QFRET BODIPY PC-A2 liposome hydrolysis, fluorescence; at 12.2 µM; active compounds read high;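 note: 0% = median of test compound wells and 100% = no enzyme DMSO wells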
Sequence (Q9NZ20 whole entry, looked up): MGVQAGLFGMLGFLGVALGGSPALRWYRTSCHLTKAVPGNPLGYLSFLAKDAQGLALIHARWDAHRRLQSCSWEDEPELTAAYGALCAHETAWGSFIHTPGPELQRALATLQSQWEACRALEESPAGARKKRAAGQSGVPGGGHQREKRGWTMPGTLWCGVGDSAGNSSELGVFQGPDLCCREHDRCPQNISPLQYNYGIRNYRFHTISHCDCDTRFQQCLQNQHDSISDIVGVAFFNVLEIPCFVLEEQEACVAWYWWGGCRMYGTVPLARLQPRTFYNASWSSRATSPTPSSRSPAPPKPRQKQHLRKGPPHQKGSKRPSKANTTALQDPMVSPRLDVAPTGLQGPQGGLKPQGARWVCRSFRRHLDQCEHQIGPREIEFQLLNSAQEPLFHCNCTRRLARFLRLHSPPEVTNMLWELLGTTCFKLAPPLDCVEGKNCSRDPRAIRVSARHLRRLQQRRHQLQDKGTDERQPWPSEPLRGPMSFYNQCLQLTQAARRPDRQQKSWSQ

Compound	inhibition
O=C(NNC(=S)Nc1ccc(F)cc1)[C@H]1C[C@@H]1c1ccccc1	24% (active)
C#CCCN([C@H](C(=O)OC)C(C)C)S(=O)(=O)c1ccc(F)cc1Br	3.19% (inactive)
O=C(NCCCNC(=O)NC1CCCCC1)NC1CCCCC1	6.47% (inactive)
CCOc1ccc(-c2n[nH]c(=S)n2/N=C/c2cc3c(cc2[N+](=O)[O-])OCO3)cc1	1.67% (inactive)
COc1ccc(CSc2nnc(-c3cccc(C)c3)n2C)cc1	11.9% (inactive)
C=CCN1[C@@H](Cc2ccccc2)COc2cccc(N3CCSCC3)c2S1(=O)=O	-0.87% (inactive)
CCOc1ccc(-n2c(SCC(=O)Nc3cc(C)c(NC(=O)c4ccccc4)cc3OC)nnc2-c2cccs2)cc1	-11.7% (inactive)
CCOC(=O)C(C)n1cnc2c(nnn2-c2ccc(F)cc2)c1=O (configuration not stated)	10.8% (inactive)
CC1CCN(C(=S)NC(=O)c2ccccc2Br)CC1	16.3% (inactive)
CC(C)CC(=O)NC(=S)NNC(=O)c1cccc([N+](=O)[O-])c1	24.2% (active)
O=S1(=O)c2ccc(N3CCN(Cc4ccccc4F)CC3)cc2Oc2ccccc2CN1Cc1cn(Cc2ccc(Cl)cc2)nn1	-0.32% (inactive)
C/C(=N\NC(=S)Nc1ccc(C)cc1)c1cc2ccccc2o1	23.9% (active)
CCCCOCCCNC(=O)C[C@H]1C[C@@]2(C(=O)OC)C(=C[C@H](COCc3ccccc3)O[C@@H]2C)N(Cc2cccc3ccccc23)C1=O	-20.5% (inactive)
COC(=O)CC1CCc2cc(C)cc(C(CC(C)C)NC(=O)[C@H](CC(C)C)NC(=O)OCc3ccccc3)c2O1 (some centres not stated)	-3.39% (inactive)
CCOC(=O)C1CCN(C(=O)C(C)(C)NC(=O)Nc2ccccc2Cl)CC1	0.81% (inactive)
C=CCN1C(=O)[C@@H](CC(=O)N2CCN(C(=O)c3ccco3)CC2)[C@]2(C(=O)OC)CCCCC=C12	13.7% (inactive)
O=C(NN1C(=O)C2C3C=CC(C3)C2C1=O)c1ccco1 (configuration not stated)	22.3% (active)
c1ccc(C2=Nc3cccc4cccc(c34)N2)cc1	38.6% (active)
Cc1ccccc1NC(=O)COC(=O)c1ccc(Sc2ncn[nH]2)c([N+](=O)[O-])c1	-13.9% (inactive)
FC(F)(F)c1cccc(NC(=S)OC2CCC23CCC(c2ccccc2)CC3)c1 (configuration not stated)	-7.1% (inactive)
O=C(CSc1nc2ccccc2s1)N=Nc1c(O)[nH]c2ccccc12	-40.6% (inactive)
C=CCn1c(C23CC4CC(CC(C4)C2)C3)n[nH]c1=S	23.5% (active)
COc1ccc(C(=O)NNc2cc(C)nc(NNC(=O)c3ccc(OC)cc3)n2)cc1	-3.83% (inactive)

Compound	inhibition
CN1C[C@]2(C=C3CCCCC3n3c(=O)n(-c4ccccc4)c(=O)n32)N=C1NC(=O)c1ccccc1 (some centres not stated)	-6.07% (inactive)
C=CCn1c(SCC(=O)NC)nnc1C12CC3CC(CC(C3)C1)C2	0.19% (inactive)
Cc1sc2nc(SCC(=O)c3ccc(O)c(O)c3)n(Cc3ccco3)c(=O)c2c1C	23.9% (active)
O=C(CNC(=O)c1ccccc1)OC(C(=O)Nc1cc([N+](=O)[O-])ccc1F)c1ccccc1 (configuration not stated)	10.8% (inactive)
CC(C)OC(=O)CC(=O)CC(O)c1cccc([N+](=O)[O-])c1 (configuration not stated)	-28% (inactive)
COc1ccc(-n2c(COc3ccc(C)cc3)nnc2SCC(=O)Nc2ccc(Oc3ccccc3)cc2)cc1	-8.43% (inactive)
O=C(N/N=C1\CCSC1)c1cc(Cl)ccc1O	13.2% (inactive)
Cc1ccc(S(=O)(=O)N2CCOCC2)cc1C(=O)NC(=S)N(Cc1ccccc1)C(C)C	23.9% (active)
CC(C)(C)c1cc2cccnc2n1Cc1ccccc1	8.03% (inactive)
COC(=O)[C@H](C(C)C)N1CCc2nnn(Cc3ccc(C)cc3)c2-c2ccccc2S1(=O)=O	-9.33% (inactive)
COc1ccc(C(=O)CSc2nnc(-c3cnccn3)n2-c2ccc(C)cc2)cc1	-19.7% (inactive)
COC(=O)[C@H](C(C)C)N(CCCc1cn(Cc2ccccc2)nn1)S(=O)(=O)c1ccc(F)cc1Br	-15.2% (inactive)
CCCCOC(=O)CCCc1ccc([N+](=O)[O-])cc1[N+](=O)[O-]	1.12% (inactive)
COc1ccc(C2CC=C(C(=O)O)C(c3ccccc3F)N2S(=O)(=O)c2ccc(C)cc2)cc1OC (configuration not stated)	-7.23% (inactive)
CCOc1ccc(Oc2c(Cl)cnn(-c3ccc(C)cc3)c2=O)cc1	8.12% (inactive)
CCOC(=O)NC(=O)C(=CNc1cccc(OC)c1)C(=O)NC(=O)OCC	5.9% (inactive)
CCC(=O)Nc1ccc2c(c1)C(=O)N(C)[C@@H]1CC[C@@H](CC(=O)NCCc3ccccc3)O[C@H]1CO2	4.64% (inactive)
O=C(NNC(=S)NCCCN1CCOCC1)c1ccncc1	-1.42% (inactive)
Cc1nnc(SCCCn2c(N3CCCCC3)nc3c2c(=O)[nH]c(=O)n3C)s1	-3.33% (inactive)
Cc1nc(CNc2ncnc3ccc(-c4ccc5c(c4)OCO5)cc23)cs1	-8.39% (inactive)
O=C(NNC(=S)NC1CCCCC1)c1ccccc1Cl	20.1% (active)
N#Cc1ccccc1NC(=O)COc1c(Br)cc(Br)c2cccnc12	5.73% (inactive)
CCN(CC)S(=O)(=O)c1cc(C(=O)Nc2ccccn2)ccc1C	-0.99% (inactive)

Compound	inhibition
CCOC(=O)[C@]12CCCCC/C=C\1N(Cc1ccc(OC)cc1)C(=O)[C@H]2CC(=O)NCc1ccc(C)o1	-4.43% (inactive)
CCCCCCCCNS(=O)(=O)/C=C/c1cc(C)ccc1CNC(=O)OC(C)(C)C	-4.97% (inactive)
O=C(NC1CCCCN(Cc2ccc(Cl)cc2)C1=O)c1ccc(Br)cc1 (configuration not stated)	2.5% (inactive)
CCOC12CC(C)(C)CC(C)(CC3=C1C(=O)CC(C)(C)C3)C2 (configuration not stated)	24.1% (active)
CCOC(=O)[C@]12CCCC=C1N(Cc1ccc(OC)cc1)C(=O)[C@@H]2CC(=O)NCc1cccs1	-4.75% (inactive)
Fc1ccc2nc(COCc3nc4ccc(F)cc4[nH]3)[nH]c2c1	-3% (inactive)
COc1cccc(CNCc2ccc3c(c2)OCO3)c1	3.34% (inactive)
COC(=O)C[C@@H]1CC[C@H]2[C@@H](COc3ccc(NS(=O)(=O)CC(F)(F)F)cc3C(=O)N2C)O1	6.09% (inactive)
Cc1c(NC(=S)NCc2ccc(F)cc2)cccc1[N+](=O)[O-]	19.5% (active)
CC(C)CNc1cccc2c1S(=O)(=O)N(Cc1cn(Cc3ccccc3C(F)(F)F)nn1)Cc1ccccc1O2	6.58% (inactive)
C/C(=N/NC(=O)c1cc(Cl)ccc1O)C12CC3CC(CC(C3)C1)C2	22.8% (active)
O=C(NNc1cc(Cl)cc(Cl)c1)c1c(F)cccc1Cl	3.94% (inactive)
COc1ccc(C(=O)OCCN2CCN(C3CN(Cc4cn(Cc5ccccc5F)nn4)S(=O)(=O)C3)CC2)cc1OC (configuration not stated)	-1.33% (inactive)
COc1ccc(C#CCNCc2ccc(OC)cc2OC)cc1	12.6% (inactive)
COc1ccc2c(C(C)c3ccc(N)cc3)cn(C)c2c1 (configuration not stated)	9.83% (inactive)
COc1ccccc1-c1cnn2c(N3CCOCC3)cc(C)nc12	17.5% (inactive)
CC1CC(C)(C)NC(=S)N1CCC(=O)N1CCN(Cc2ccccc2)CC1 (configuration not stated)	8.05% (inactive)
C=CCN1C(=O)[C@@H](CC(=O)NCCCCc2ccccc2)[C@]2(C(=O)OCC)CCCCC/C=C/12	-9.75% (inactive)
Cc1ccc(NC(=O)CN(C)Cc2ccc(F)cc2)c([N+](=O)[O-])c1	-1.08% (inactive)
Cc1cc(=O)[nH]c(SCC(=O)Nc2ccc(Cl)cc2C)n1	1.76% (inactive)
O=C(NNc1ccccn1)c1ccc(Cl)nc1	21.1% (active)
O=C(Nc1nc2ccc(Cl)cc2s1)c1cc(-c2ccc(Cl)cc2)nc2ccccc12	13.3% (inactive)
Cc1ccc(C(=O)Nc2nc(N)n(-c3ccccc3)n2)cc1	12.6% (inactive)

Compound	inhibition
COC(=O)[C@]12C[C@H](CC(=O)NCC34CC5CC(CC(C5)C3)C4)C(=O)N(Cc3ccc(Cl)cc3Cl)C1=C[C@H](COCc1ccccc1)O[C@@H]2C	-6.39% (inactive)
NS(=O)(=O)c1ccc(CCNC(=O)NC2CCCCC2)cc1	20.7% (active)
CCOc1ccc(Br)cc1S(=O)(=O)N1CCC(C(=O)O)CC1	5.01% (inactive)
COc1cc(OC)cc(C2=Cc3ccccc3C(CC(=O)c3ccco3)N2c2ccc(-c3cnc(OC)nc3)cc2)c1 (configuration not stated)	20.3% (active)
COc1ccc(Cn2cc(CN3[C@@H](CC(C)C)COc4cc(Br)ccc4S3(=O)=O)nn2)cc1	6.77% (inactive)
COC(=O)c1ccc(NC(=S)Nc2cccc(C)n2)cc1	7.29% (inactive)
O=C(NCc1cccs1)C1CCCN(S(=O)(=O)c2ccc([N+](=O)[O-])cc2)C1 (configuration not stated)	2.84% (inactive)
CN(CC(=O)Nc1ccc(N2CCOCC2)cc1)CC(=O)Nc1ccccc1[N+](=O)[O-]	20.6% (active)
CC(=O)O[C@H]1c2ccccc2-c2ccccc2[C@@H]1OC(C)=O	1.14% (inactive)
CCC(c1ccc(NC(=O)OC(C)(C)C)cc1)c1cc(OC)cc(OC)c1 (configuration not stated)	-18.5% (inactive)
CC(=O)Oc1ccc2c(c1)C(=O)c1ccccc1C2=O	20.7% (active)
Cc1ccc2sc(NNC(=O)c3ccc4c(c3)OCCO4)nc2c1C	39.7% (active)
CCOC(=O)N1CCN(C(=O)C[C@H]2C[C@@]3(C(=O)OC)C(=C[C@H](C(C)(C)C)O[C@@H]3C)N(Cc3ccc(Cl)cc3Cl)C2=O)CC1	-6.16% (inactive)
Nn1c(SCC(=O)Nc2cccc3ccccc23)nnc1-c1cc(-c2ccc(F)cc2)n[nH]1	-0.61% (inactive)
COC(=O)c1ccccc1-n1cc(COC(=O)NCCc2ccccc2)nn1	6.94% (inactive)
CC(=O)C1(C(=O)Nc2nccs2)CC(c2ccccc2C(F)(F)F)=NO1 (configuration not stated)	-9.84% (inactive)
Cc1cccc(-n2cnc(C(=O)NNC(=S)Nc3ccccc3)c2)n1	38.5% (active)
O=C(CSc1nc2sc3c(c2c(=O)n1-c1ccccc1)CCCC3)NN=Cc1ccc(OCc2ccccc2)cc1	-1.3% (inactive)
O=C(CSc1nc2ccccc2s1)NN=Cc1ccc(O)cc1O	-23% (inactive)
CCc1cc(-c2n[nH]c(=S)n2CC(C)C)cs1	19.6% (active)
CCOC(=O)C1CCN(C(=O)C(C)(C)NC(=O)Nc2ccc(F)c(F)c2)CC1	1.05% (inactive)
CC(C)(C)CC(=O)Nc1nc(C(N)Cc2ccc(C(F)(F)F)cc2)cs1 (configuration not stated)	6.39% (inactive)
Cc1ccc(C(=O)CSc2nc3ccccc3c(=O)n2N)o1	-0.69% (inactive)
